The results in this text go back to PubChem BioAssay (NCATS).

A short description of experiment [1]: qHTS of pediatric cancer cell lines to identify multiple opportunities for drug repurposing: Primary screen for NB1643 cells (AID 1347099). Note: nearly all actives have a fitted effect of over 50% in size. The essentials: (§1)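 Readout: CellTiter-Glo luminescence, 48 h treatment. Controls DMSO (neutral) and bortezomib 2.3 µM final (positive). Potency and efficacy taken from primary-screen concentration-response curves.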
In general terms: Quantitative high-throughput screening tests each substance at several concentrations.

Experiment [2] in a line: qHTS of pediatric cancer cell lines to identify multiple opportunities for drug repurposing: Primary screen for LAN-5 cells (AID 1347100). The procedure, abridged:
(§2)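 Cells (500-1,000/well) rested 5 h, then received compounds for 48 h; metabolically active cells were measured by CellTiter-Glo luminescence. Final concentrations spanned up to 46 µM (MIPE, 11-point) or 0.59 nM-46 µM (NPC, 8-point) in primary screens, 11-point in follow-ups.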

Experiment [3] is described as follows: qHTS of pediatric cancer cell lines to identify multiple opportunities for drug repurposing: Primary screen for BT-12 cells (AID 1347101). Note: nearly all actives have a fitted effect of over 25% in size. The essentials:
as §2

Experiment [4] is described as follows: qHTS of pediatric cancer cell lines to identify multiple opportunities for drug repurposing: Primary screen for Rh30 cells (AID 1347107). Note: nearly all actives have a fitted effect of over 75% in size. The essentials: as §2
Experiment [5] is described as follows: qHTS of pediatric cancer cell lines to identify multiple opportunities for drug repurposing: Primary screen for Rh41 cells (AID 1347108). Note: nearly all actives have a fitted effect of over 70% in size. The procedure, abridged: as §1
Experiment [6] can be described thus: qHTS of pediatric cancer cell lines to identify multiple opportunities for drug repurposing: Primary screen for Rh18 cells (AID 1347102). Note: nearly all actives have a fitted effect of over 65% in size. The procedure, abridged:
as §2

Experiment [7] is described as follows: qHTS of pediatric cancer cell lines to identify multiple opportunities for drug repurposing: Primary screen for OHS-50 cells (AID 1347103). Note: nearly all actives have a fitted effect of over 40% in size. The procedure, abridged: as §2
The nature of experiment [8]: qHTS of pediatric cancer cell lines to identify multiple opportunities for drug repurposing: Primary screen for control Hh wild type fibroblast cells (AID 1347106). Note: nearly all actives have a fitted effect of over 55% in size. The essentials: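 Viability after 48 h compound treatment at 37C, 500-1,000 cells/well, read as ATP luminescence with CellTiter-Glo. Primary screens used 11-point (MIPE, 0.78 nM-46 µM) or 8-point (NPC, 0.59 nM-46 µM) final concentrations; follow-up screens used 11-point dilutions.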

The nature of experiment [9]: qHTS of pediatric cancer cell lines to identify multiple opportunities for drug repurposing: Primary screen for MG 63 (6-TG R) cells (AID 1347105). Note: nearly all actives have a fitted effect of over 50% in size. The essentials:
as §1

The nature of experiment [10]: qHTS of pediatric cancer cell lines to identify multiple opportunities for drug repurposing: Primary screen for RD cells (AID 1347104). Note: nearly all actives have a fitted effect of over 55% in size. The essentials:
as §1

Each structure is given as a SMILES string. Inconclusive results are not listed. Values without a mark were called inactive. The source made the active and inactive calls. Calls come from the whole dose curve; as a rule, active = well fitted curve in the direction sought with a large enough effect; inconclusive = small, poorly fitted or top-dose-only effect, or another doubt; inactive = no such curve, though single readings can be large; an effect the other way counts as inactive or inconclusive.
Potency is the fitted concentration of half-maximal effect.

Regarding `CSc1cccc(Nc2ncc3cc(-c4c(Cl)cccc4Cl)c(=O)n(C)c3n2)c1`, the Potency in experiment [1] is 0.209 µM (active); in [2], 0.372 µM (active); in [5], 0.743 µM (active). Besides, the Potency result in experiment [3] and in experiment [4] was “inactive” each time.

As for `O=C1NC(=O)C(=Cc2ccc(-c3ccc(F)cc3O)o2)S1`, the Potency result in experiment [1], in experiment [2], in experiment [6], in experiment [8] and in experiment [5] was “inactive” throughout. For the same compound, the Potency in [7] is 1.72 µM (active).

On to `C[C@@]1(C(=O)Nc2ccc(F)nc2)CCCN1c1nc(Nc2cc(C3CC3)[nH]n2)c2cccn2n1`, for which the Potency in [1] is 0.0935 µM (active); in experiment [2], 0.0264 µM (active); in experiment [6] it was 16.6 µM (active); in [7] it was 0.968 µM (active); in experiment [9] it was 11.8 µM (active); in experiment [8] it was 20.9 µM (active). Moreover, the Potency in experiment [5] is 0.0743 µM (active).

Take `O=c1[nH]c(=O)n([C@H]2C[C@@H](O)[C@@H](CO)O2)cc1I`: the Potency result in [1], in [2], in [6], in experiment [7], in experiment [10] and in experiment [9] was “inactive” in each case. The Potency entry in experiment [8], in [4] and in [5] was “inactive” in each case.

For `CC1(COc2ccc3c(c2)ncn3-c2ccc3cccc(N4CCC(N)CC4)c3n2)COC1`, in experiment [1], the Potency entry was “inactive”. Also, the Potency was 0.001 µM (active) in experiment [2], 10.5 µM (active) in experiment [6], 13.7 µM (active) in experiment [7] and 0.59 µM (active) in [10].

Regarding `Cc1ccc(NC(=O)c2cccc(N(C)C)c2)cc1NC(=O)c1ccc(O)cc1`, the Potency is 0.332 µM (active) in experiment [1], 2.96 µM (active) in experiment [2], 2.64 µM (active) in [10] and 2.96 µM (active) in experiment [5]. In addition, the Potency entry in [6], in experiment [7] and in experiment [8] was “inactive” each time.

On to `COc1nccc(-c2c(-c3ccc(F)cc3)ncn2C2CCC(O)CC2)n1` (stereo not given), for which the Potency entry in experiment [1], in experiment [2], in experiment [6], in experiment [7], in experiment [9] and in experiment [8] was “inactive” in each case. Besides, in experiment [5], the Potency entry is “inactive”.

For `CN1[C@H]2CC[C@H]1CC(OC(=O)c1c[nH]c3ccccc13)C2` (stereo not given in full), in experiment [1], the Potency is 23.5 µM (active). Further, the Potency result in experiment [2], in experiment [3], in experiment [9], in experiment [8] and in experiment [4] was “inactive” each time.

Take `c1cc(OCCN2CCCCC2)cc(-c2n[nH]c3ccc(-c4ncn[nH]4)cc23)c1`: the Potency in [1] was 5.9 µM (active); in experiment [2], 14.8 µM (active); in [7], 6.85 µM (active). Moreover, the Potency entry in experiment [6], in [10], in experiment [9], in experiment [8], in experiment [4] and in experiment [5] was “inactive” each time.

On to `NS(=O)(=O)c1ccc(Nc2nc(OCC3CCCCC3)c3[nH]cnc3n2)cc1`, for which the Potency in [1] was 18.7 µM (active); in experiment [2] it was 16.6 µM (active). The Potency result in [3], in experiment [6], in experiment [9], in [8] and in experiment [5] was “inactive” in each case.

Regarding `O=C(C=Cc1ccc(O)cc1)c1ccc(O)cc1O`, the Potency is 13.2 µM (active) in experiment [1] and 20.9 µM (active) in experiment [2]. Also, in experiment [6], the Potency entry was “inactive”.

With `N#CC(=C1Nc2ccccc2S1)c1ccnc(OCc2ccc(CN3CCOCC3)cc2)n1`, the Potency in [1] was 0.0526 µM (active); in experiment [2] it was 1.48 µM (active); in experiment [3], 0.172 µM (active); in [7], 0.344 µM (active); in experiment [10], 0.662 µM (active); in experiment [9], 3.72 µM (active).

`CN[C@@H]1CN(c2ccc3c(=O)c(C(=O)O)cn(-c4nccs4)c3n2)C[C@@H]1OC`: the Potency in experiment [1] is 1.62 µM (active); in experiment [2] it was 1.02 µM (active); in experiment [3], 9.43 µM (active); in [7], 16.8 µM (active); in experiment [10], 14.4 µM (active). In [8], the Potency result is “inactive”.

Regarding `CC(C)(C)c1nc(-c2cccc(NS(=O)(=O)c3c(F)cccc3F)c2F)c(-c2ccnc(N)n2)s1`, in experiment [1], the Potency was 18.7 µM (active). For the same compound, the Potency entry in experiment [2], in experiment [3], in experiment [7] and in [9] was “inactive” throughout.

Turning to `CCC(=C(c1ccc(O)cc1)c1ccc(OCCNC)cc1)c1ccccc1`, the Potency in experiment [1] was 23.5 µM (active); in experiment [2], 26.4 µM (active); in experiment [3] it was 27.3 µM (active); in experiment [7], 21.7 µM (active); in [10], 33.2 µM (active); in experiment [9], 23.5 µM (active).

As to `CC(NCCc1ccc(O)cc1)C(O)c1ccc(O)cc1` (stereo not given), the Potency result in experiment [1], in [2], in [3], in [7], in experiment [9] and in [8] was “inactive” throughout. Also, in [5], the Potency result is “inactive”.

As for `O=C1CCCC(=O)C1C(=O)c1ccc(C(F)(F)F)cc1[N+](=O)[O-]`, the Potency result in experiment [1], in [2], in [3], in [7], in experiment [10] and in [9] was “inactive” in each case. Also, the Potency result in [4] and in experiment [5] was “inactive” in each case.

`COc1nc(C)cnc1NS(=O)(=O)c1cccnc1-c1ccc(-c2nnco2)cc1`: the Potency result in [1], in experiment [2], in experiment [3], in experiment [7], in experiment [10] and in experiment [9] was “inactive” each time. Also, the Potency entry in [4] and in experiment [5] was “inactive” in each case.

For `C=C1c2cccc(O)c2C(O)=C2C(=O)[C@@]3(O)C(O)=C(C(N)=O)C(=O)[C@@H](N(C)C)[C@@H]3[C@@H](O)[C@H]12`, the results for the Potency in [1] and in experiment [2] were 23.5 µM (active) and 13.2 µM (active), respectively. In addition, the Potency result in [6], in experiment [7], in experiment [10], in [9] and in [8] was “inactive” each time.

Turning to `O[C@@H](COc1cccc2ncccc12)CN1CCN(C2c3ccccc3[C@@H]3[C@H](c4ccccc42)C3(F)F)CC1` (stereo not given in full), the Potency in experiment [1] was 3.32 µM (active); in experiment [2], 4.73 µM (active); in [3], 24.3 µM (active); in experiment [7], 15.5 µM (active); in [9], 29.6 µM (active); in experiment [4], 16.6 µM (active). In experiment [5], the Potency was 18.7 µM (active). For the same compound, the Potency entry in experiment [8] was “inactive”.

Take `Cc1cccc(-c2[nH]c(C(C)(C)C)nc2-c2ccc3c(c2)OCO3)n1`: the Potency in experiment [1] was 11.8 µM (active); in experiment [2], 4.18 µM (active); in experiment [7], 2.73 µM (active); in experiment [10] it was 9.35 µM (active); in experiment [5], 1.18 µM (active). Further, the Potency entry in [6], in [9] and in experiment [4] was “inactive” each time.
